Here are results for 64 compounds from PubChem BioAssay AID1851 (National Center for Advancing Translational Sciences (NCATS), 2009).

Out of some 16,000 compounds screened, about 5,800 (36%) were called active. Another 23% or so got no clear call; they are omitted. The list shows a part of the results. Values without a mark were called inactive. Calls come from the whole dose curve; as a rule, active = well fitted curve in the direction sought with a large enough effect; inconclusive = small, poorly fitted or top-dose-only effect, or effect the other way; inactive = no such curve, though single readings can be large or run the other way.
% is set by controls: 0 for no effect and ±100 for the full control effect.

This assay deals with Cytochrome P450 2C19 (Homo sapiens) (UniProt P33261). Kind of assay: Cytochrome panel assay with activity outcomes. Particulars: recombinant CYP, pro-luciferin dealkylation, luminescence, p450-cyp2c19; series mostly up to 57.1 µM.
Cytochrome P450 2C19 (Homo sapiens), sequence (P33261 whole entry, looked up): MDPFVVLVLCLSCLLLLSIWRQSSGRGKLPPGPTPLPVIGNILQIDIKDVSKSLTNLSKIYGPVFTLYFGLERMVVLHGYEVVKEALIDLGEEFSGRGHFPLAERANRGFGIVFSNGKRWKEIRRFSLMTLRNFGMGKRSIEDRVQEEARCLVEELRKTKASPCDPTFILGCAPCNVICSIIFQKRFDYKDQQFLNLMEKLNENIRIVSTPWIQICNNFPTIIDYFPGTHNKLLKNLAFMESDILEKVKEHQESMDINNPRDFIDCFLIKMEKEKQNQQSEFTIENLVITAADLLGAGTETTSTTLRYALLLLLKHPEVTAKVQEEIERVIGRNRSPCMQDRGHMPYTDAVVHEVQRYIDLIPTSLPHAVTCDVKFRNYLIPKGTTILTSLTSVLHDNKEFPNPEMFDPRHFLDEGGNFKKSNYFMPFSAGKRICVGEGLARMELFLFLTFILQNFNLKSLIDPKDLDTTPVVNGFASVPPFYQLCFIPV
Regarding `Cc1ccc(Nc2nc(-c3sc(NC(=O)c4ccc([N+](=O)[O-])cc4)nc3C)cs2)cc1`, the AC50 was 1.26 µM (active).

As for `COc1ccc(CNc2ccnc(-c3ccccc3CN(C)C)n2)c(OC)c1`, the AC50 result is “inactive”.

With `CN(C)c1ccc(-c2ccc3ncnc(NCc4ccccc4)c3c2)cc1`, the AC50 is 7.94 µM (active).

Consider `Cc1c(OC(=O)c2ccc([N+](=O)[O-])cc2)c2c(c[n+]1C)COC(C)(C)OC2`, for which the AC50 entry is “inactive”.

As to `CCC/C=C(\CCC)C(NS(=O)(=O)c1ccc(Cl)cc1)c1ccc(C(=O)OC)cc1` (centres undefined), the AC50 was 1.58 µM (active).

For `NCCCCNCCCN`, the AC50 entry is “inactive”.

`O=[N+]([O-])c1cc(Cc2cc([N+](=O)[O-])c3cccnc3c2O)c(O)c2ncccc12`: the AC50 is 2.51 µM (active).

Regarding `Cc1ccc(C(=O)COC(=O)c2ccccc2N2C(=O)C3C4CCC(C4)C3C2=O)cc1C` (centres undefined), the AC50 is 14.1 µM (active).

Regarding `CCn1c2ccccc2c2cc(N=C3SC(CC(=O)Nc4ccccc4)C(=O)N3C)ccc21` (centres undefined), the half-maximal activity concentration (AC50) is 2 µM (active).

As for `C/C(CCN1CCCCc2nc(C)c(C)cc21)=N\OC[C@@H](O)COCc1ccco1`, the activity, negative = inhibition is 11% [at 11.4 µM].

As for `CCN(CCCNC(=O)CC(C(=O)N1CCc2ccccc21)n1ccnc1)c1ccccc1` (centres undefined), the AC50 is 0.562 µM (active).

On to `O=C(Nc1ccc2c(c1)OCCO2)c1cccc2nc3ccccc3nc12`, for which the AC50 is 4.47 µM (active).

With `NC(N)=NC(N)=Nc1c(F)c(F)c(F)c(F)c1F`, the activity, negative = inhibition was -5.72% [at 11.4 µM].

`Cc1cc(=O)oc(C)c1C(=O)NCCCN1CCN(c2ccc(F)cc2)CC1`: the AC50 result is “inactive”.

On to `CCSC(=N)N`, for which the AC50 entry was “inactive”.

In the case of `O=c1onc(-c2cccs2)n1Cc1ccccc1`, the AC50 is 1 µM (active).

Regarding `Cc1cc(C)n(C(=O)CCCCCCCCC(=O)n2nc(C)cc2C)n1`, the AC50 is 3.55 µM (active).

For `Cc1ccc(C(=O)N/C(=C/C=C/c2ccccc2)C(=O)NCc2ccco2)cc1`, the half-maximal activity concentration (AC50) was 2.24 µM (active).

For the compound `CC(=O)NCCNc1nc(-c2ccc(C(=O)N(C)C)cc2)nc2ccccc12`, the AC50 entry was “inactive”.

Consider `O=C(NNC(=O)c1ccncc1)c1ccncc1`, for which the activity, negative = inhibition is 6.77% [at 11.4 µM].

As to `c1ccc(C[n+]2cccc(-c3cc4ccccc4[nH]3)c2)cc1`, the activity, negative = inhibition was 22.1% [at 11.4 µM].

In the case of `CC(=NC1CCCCC1)c1ccccc1O`, the activity, negative = inhibition was 3.59% [at 11.4 µM].

On to `CC(=O)[C@@H](C)CCO[C@@]1(C)OCC[C@@H]1C`, for which the activity, negative = inhibition is -8.65% [at 11.4 µM].

As for `CC(=O)OC[C@@H]1O[C@@H](O/N=C2/C[C@@H](O)[C@@H](O)[C@@H]3[C@@H]4C(=O)N([C@@H](C)c5ccccc5)C(=O)[C@H]4CC[C@@H]23)[C@H](OC(C)=O)[C@H](OC(C)=O)[C@@H]1OC(C)=O`, the activity, negative = inhibition was 23% [at 11.4 µM].

As for `CN(C)C(=O)c1ccc(-c2cncnc2NCCN2CCOCC2)cc1`, the AC50 entry is “inactive”.

As to `COC(=O)[C@H]1C[C@@H]1[C@H](NC(=O)c1cc(C)on1)c1ccccc1`, the AC50 is 20 µM (active).

As for `COC(=O)CN(c1ccc(OC)cc1)S(=O)(=O)c1c(C)noc1C`, the AC50 was 5.01 µM (active).

On to `Cn1c(=O)c2[nH]c(COCc3nc4c([nH]3)c(=O)n(C)c(=O)n4C)nc2n(C)c1=O`, for which the activity, negative = inhibition is 25.6% [at 11.4 µM].

As for `COc1cc(C2C(C#N)=C(N)OC3=C2C(=O)CCC3)cc(OC)c1OC(=O)N1CCOCC1` (centres undefined), the AC50 entry is “inactive”.

Consider `Cc1ccc(/C=C/C(=O)NC(=S)Nc2ccccc2C(=O)NC2CCCCC2)cc1`, for which the AC50 was 14.1 µM (active).

For `O=C(O)[C@@H](Cc1c[nH]c2ccccc12)C(=O)NO`, the activity, negative = inhibition was 84.7% [at 11.4 µM].

In the case of `CN1CCN(c2ccc([N+](=O)[O-])cc2S(=O)(=O)N2CCOCC2)CC1`, the AC50 entry was “inactive”.

On to `COc1ccc(C(=O)N/N=C/c2cccc3cccnc23)cc1`, for which the AC50 was 28.2 µM (active).

Take `O=C1COC(c2ccccc2O)=NN1CCCN1CCCC1`: the activity, negative = inhibition is 43.2% [at 11.4 µM].

As for `N=C(N)SCc1nc(-c2ccc(Cl)cc2)no1`, the half-maximal activity concentration (AC50) was 1 µM (active).

With `CC(=O)Nc1ccc(S(=O)(=O)NCCc2ccc(F)cc2)cc1`, the AC50 was 5.01 µM (active).

For the compound `O=C(O)c1ccc(C(=O)c2ccccc2)c(C(=O)O)c1`, the activity, negative = inhibition was 33.3% [at 11.4 µM].

As for `O=C1NC(=S)N/C1=C/c1cccc([N+](=O)[O-])c1O`, the AC50 result is “inactive”.

As for `Cc1ccc(C(=O)NC(=S)Nc2cc(-c3nc4ccccc4s3)ccc2C)cc1`, the AC50 result was “inactive”.

For the compound `CC1=NN(c2ccc(F)cc2)C(=O)C1C(c1cccc(O)c1)c1c(C)[nH]n(-c2ccc(F)cc2)c1=O` (centres undefined), the AC50 was 17.8 µM (active).

On to `COc1ccccc1NC(=O)Nc1nc(-c2cccnc2)nc2ccccc12`, for which the AC50 entry is “inactive”.

With `CC1CCC(=NNC(=O)Cc2ccccc2)CC1` (centres undefined), the half-maximal activity concentration (AC50) is 25.1 µM (active).

On to `O=C(c1cnccn1)N1CCC2(CC1)CN(Cc1cc(C(F)(F)F)cc(C(F)(F)F)c1)C2`, for which the AC50 entry was “inactive”.

Turning to `O=C(c1ccco1)N1CCC[C@@]2(CCN(C(c3ccccc3)c3ccccc3)C2)C1`, the AC50 result was “inactive”.

Regarding `COC(=O)c1c(C)nc2ccccc2c1C(=O)O`, the AC50 entry is “inactive”.

`CC(=O)Oc1ccc(C(c2ccc(OC(C)=O)cc2)c2ccccn2)cc1`: the AC50 result is “inactive”.

Take `Cc1nn(-c2ccc(F)cc2)c(Cl)c1/C=C(\CCC(=O)O)c1nc2ccccc2s1`: the AC50 is 15.8 µM (active).

For `O=C(NC(=S)Nc1cccc(Cl)c1N1CCCCC1)c1cccs1`, the concentration at half-maximal activity (AC50) was 2.51 µM (active).

With `O=C(NCCc1c[nH]c2ccccc12)[C@H]1C[C@@H]1[C@H](NP(=O)(c1ccccc1)c1ccccc1)c1ccccc1`, the AC50 is 1.26 µM (active).

On to `Cc1cnc(NC(=O)CSc2ccc(Cl)cc2)s1`, for which the AC50 was 2 µM (active).

As to `O=C(Nc1cccc(Cl)c1)N1CCN2C(=O)c3ccccc3C12c1ccccc1` (centres undefined), the AC50 is 2.24 µM (active).

Take `Cc1cccc(C)c1OC[C@H](C)N`: the AC50 entry was “inactive”.

With `O=C(c1cc(Br)ccc1O)c1cc(Br)ccc1O`, the AC50 was 0.2 µM (active).

Consider `CCCCOc1ccc(C(=O)N/C(=C\c2ccc(OC)cc2)C(=O)OCc2ccco2)cc1`, for which the AC50 was 3.98 µM (active).

For `Cc1n[nH]c(=O)[nH]c1=O`, the AC50 entry was “inactive”.

For the compound `COc1ccc(C2/C(=C(/O)c3ccccc3)C(=O)C(=O)N2c2ccccn2)c(OC)c1` (centres undefined), the AC50 result is “inactive”.

As for `O=C(C1CCN(S(=O)(=O)c2cccc3nsnc23)CC1)N1CCN(c2ccccc2F)CC1`, the AC50 is 22.4 µM (active).

Turning to `O=[N+]([O-])c1ccc(CSCc2ccc(Cl)cc2)cc1`, the AC50 was 0.398 µM (active).

As to `C[C@@H](C(=O)NCCF)[C@H]1C[C@]1(C)[C@H](NC(=O)OCc1ccccc1)c1ccccc1`, the concentration at half-maximal activity (AC50) is 1.26 µM (active).

`CCn1c(-c2nonc2NC(=O)c2ccccc2)nc2ccccc21`: the AC50 was 1.58 µM (active).

Turning to `Cc1ccc(NC(=O)c2ccccc2C(=O)O)cc1C`, the activity, negative = inhibition was -34.4% [at 11.4 µM].

`CCOc1c2ccc(C(=O)NCc3cc(C(F)(F)F)cc(C(F)(F)F)c3)cc2nn1C`: the AC50 is 28.2 µM (active).

Regarding `Cc1cccc(/C=N\Nc2cn[nH]c(=O)c2Cl)c1`, the concentration at half-maximal activity (AC50) is 10 µM (active).

With `Cc1ccc(C(=O)C2=C(O)C(=O)N(CCCn3ccnc3)C2c2ccc(OC(C)C)cc2)o1` (centres undefined), the AC50 is 14.1 µM (active).

The term AC50 denotes the midpoint of the concentration-response curve, whichever way the signal moves.
